In ChEMBL document CHEMBL3988442, “University of Dundee, Small-Polar-MMV Screening Library” (2021):
Hit rate of the full screen: of about 66,000 compounds, about 960 (1.5%) showed an effect of 50% or more. This excerpt belongs to a sample that is enriched for strong results.

Tested on: Trypanosoma brucei
Experiment: Trypanosoma brucei 72 hour study
Type: functional, organism-based
Parameters: scale not given: in the data most compounds retested in dose-response had high values

Structure (SMILES)	Percent Effect (30 µM, 30.03 µM) [%]	Percent Effect (30.3 µM, […]) [%]
CS(=O)(=O)N1CCO[C@H]2[C@@H](Oc3ncccc3F)CC[C@@H]21.O=C(O)C(F)(F)F		12.73
Cc1ccc(C(=O)N2CC(=O)N(Cc3cccs3)CC(O)C2)cc1 (stereo not given)		2.037
CC(C)Nc1cc(-c2c[nH]nc2C2CCN(C(=O)C3CC3)C2)ccn1 (stereo not given)		99.82
O=C(CC1CC1)NCc1cn2c(n1)CN(CC1CC1)CC2.O=C(O)C(F)(F)F	14.47	
Cc1ccc(C(=O)N2C[C@@H]3CN(c4ncccn4)C[C@@H]3C2)cc1		-8.111
Cc1nc(N)nc(C)c1CC(=O)NCc1ccc2nonc2c1	-40.59	
O=C(O)C(F)(F)F.O=C(O)C(F)(F)F.O=C(O)C(F)(F)F.OCCN1CCC2(CC1)CC(NCc1ccccn1)c1ccccc1O2 (stereo not given)	-31.61	
CN(C)Cc1cn2c(n1)CN(C(=O)Cc1ccsc1)CC2.O=C(O)C(F)(F)F	-42.4	
COCCN1CCC2(CC1)CC(NC(=O)CC1CC1)c1ccccc1O2.O=C(O)C(F)(F)F (stereo not given)		-15.57
Cc1nn(C(C)C)c(C)c1CN1CCN(C2CCCCC2)C(=O)C1.O=C(O)CC(O)(CC(=O)O)C(=O)O		-4.336
CC(=O)N1CCCCC12CCCN(Cc1ccco1)C2.O=C(O)C(F)(F)F (stereo not given)		5.13
CCCc1noc(CS(=O)(=O)c2cccc(OC)c2)n1		58.74
CCOCC1CN(Cc2nccs2)Cc2nn(CC3CC3)cc21.O=C(O)C(F)(F)F (stereo not given)	-7.531	
CC(C)Oc1ncc(C(=O)N2CCC(N(C)C)CC2)cc1Cl		99.1
Cc1ccc(CN2CCC3(CC2)C(=O)N(CC(C)C)CCN3C)s1.O=C(O)C(F)(F)F.O=C(O)C(F)(F)F		-75.61
O=C(O)C(F)(F)F.O=C([C@H]1CCCO1)N1CCN(CCn2cccn2)c2ncccc2C1		-89.38
O=C(O)C(F)(F)F.O=C([C@@H]1C[C@@H]2CCN(c3cccc(F)c3)C[C@H]2O1)N1CCCC1		-10.13
COc1cccc(CN2CCCCCC2c2cccc(C)c2)c1O (stereo not given)	-7.245	
CC(C)CC(=O)N1CC(=O)c2sc(Nc3ccc(F)cc3)nc2C1		-26.14
COc1ccc(CN2CC(=O)N(c3ccc(C)cc3)CC2C)cc1O (stereo not given)	-20.88	
Cc1ccoc1-c1nnc(CNC2CCCN(c3cccnn3)C2)o1 (stereo not given)		3.988
Cc1sc2c(C3CCNCC3)nc(Nc3cccc(F)c3)n2c1C.Cl		99.26
Cc1ccc(C(=O)N2C[C@H]3CCC[C@@]3(COc3ccccn3)C2)nc1.O=C(O)C(F)(F)F.O=C(O)C(F)(F)F	43.42	
CN(Cc1cccnc1)C1COC2(CCN(Cc3nccs3)CC2)C1.O=C(O)C(F)(F)F.O=C(O)C(F)(F)F.O=C(O)C(F)(F)F (stereo not given)		-7.601
COc1cccc(-c2cc(NCCO)nc3[nH]ccc23)n1		-6.078

Structure (SMILES)	Percent Effect (30 µM, 30.03 µM) [%]	Percent Effect (30.3 µM, […]) [%]
O=C(Nc1ccccc1)N1C(CN2CCOCC2)[C@]2(O)CC[C@H]1CC2 (stereo not given in full)		6.609
Cn1cc(N2CC3(COCCN(Cc4nccs4)C3)OCC2=O)cn1.O=C(O)C(F)(F)F (stereo not given)	27.05	
CC(=O)N1CCC(CCc2ccnc(NC(=O)c3ccccn3)c2)CC1		56.75
Cc1ccc(CN2CCc3onc(C(=O)N4CCCC4)c3C2)o1.O=C(O)C(F)(F)F		0.525
C=C1C(C)(C)[C@H]2CC[C@]1(C(=O)N1CCC(Cn3cc(CO)nn3)CC1)C2	-32.31	
CN(CCn1cnnc1)S(=O)(=O)c1ccc(C(F)(F)F)nc1	-27.18	
CCS(=O)(=O)c1ccccc1N1CCC(NC(=O)c2ccc[nH]2)CC1	54.24	
CN(Cc1cccnc1)[C@@H]1CN(C(=O)c2ccoc2)[C@@H]2CCCO[C@H]12.O=C(O)C(F)(F)F.O=C(O)C(F)(F)F		-7.538
CCOC(=O)C1CCCN(Cc2c[nH]nc2-c2cc3ccccc3o2)C1 (stereo not given)		15.89
CN(C)CCNC(=O)C1Cc2nc(-c3ccsc3)sc2N1CC1CC1.O=C(O)C(F)(F)F (stereo not given)		5.041
CN1CCO[C@@H]2CN(C(=O)Cc3cccs3)CC[C@@H]2C1.O=C(O)C(F)(F)F		-41.5
COc1cc(C)c(C)cc1S(=O)(=O)NCC(O)c1cccn1C (stereo not given)		93.04
O=C(O)C(F)(F)F.O=C(c1cscn1)N1CCCC2(CCN2Cc2cccc(F)c2)C1 (stereo not given)		27.36
Cc1cnn(C2CCCN(C(=O)Cc3c(C)nn(C)c3C)C2)c1 (stereo not given)		-16.8
Cc1cnc(N2CCCC3(COCCN(c4nccs4)C3)C2)nc1 (stereo not given)		-22.75
CCn1cc(NC(=O)C(C)n2ncc(Cl)c2C)c(C(=O)NC)n1 (stereo not given)	-19.95	
Cc1ccc(CN2C[C@@H]3[C@@H](C(=O)NCC(C)C)CCS(=O)(=O)[C@@H]3C2)cc1.O=C(O)C(F)(F)F		-11.51
CS(=O)(=O)NCc1cncc2c1CCN(C(=O)N1CCCC1)C2.Cl		-11.25
Cc1ccc(-n2cc(CN3CCOCC3)c(-c3cccc(C)c3)n2)cc1		3.807
COCCNC(=O)c1cc2c(s1)CCN2C(=O)c1ccccc1	61.44	
N#Cc1cn(C2CC2)c(=O)n(Cc2noc(-c3cccs3)n2)c1=O		18.62
COc1ccc(OCCc2cc(C3CNCCO3)nn2C)cc1 (stereo not given)		1.828
O=C(O)CC(O)(CC(=O)O)C(=O)O.OCCN(Cc1ccncc1)CC1(c2ccc(Cl)cc2)CCCC1		12.41
Cc1cnc(N2CCC3(CCN(CC4CCCC4)C3=O)CC2)nc1.O=C(O)C(F)(F)F		-22.16
O=C(NC1CCCC1)C1Cc2nc(-c3ccsc3)sc2N1CC1CC1 (stereo not given)		33.5
